About 7,900 targets were measured; listed, in parts, are those with a hit and a random draw of the rest. About 0.6% of all pairs of compound and target were hits.
Assays:
Experiment in all cases: log2 fold change, soluble protein after heating vs DMSO (PISA); higher = thermal stabilisation; K562 cells, 10 uM, 30 min; active = over 0.2 and 3.5 SD of the protein, either way, in both replicates (recomputed)
saracatinib = compound: CN1CCN(CCOc2cc(OC3CCOCC3)c3c(Nc4c(Cl)ccc5c4OCO5)ncnc3c2)CC1 [saracatinib]
Summary of the method: (§1)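 K562 cells at 2×10^6 cells/mL were exposed to 10 μM compound for 30 min, then aliquots were heated for 3 min across 48°C-58°C, pooled, and extracted in PBS containing 0.5% NP-40 at 4°C. The supernatant after 21,000xg for 90 min was taken as soluble protein and measured by TMTpro 16plex LC-MS/MS with channel sums equalised. Thermal stability is reported relative to control samples, with values from duplicates. Fold changes are given on a log2 scale.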

sotrastaurin = compound: CN1CCN(c2nc(C3=C(c4c[nH]c5ccccc45)C(=O)NC3=O)c3ccccc3n2)CC1 [sotrastaurin]
Summary of the method: as §1

alvocidib = compound: CN1CC[C@H](c2c(O)cc(O)c3c(=O)cc(-c4ccccc4Cl)oc23)[C@H](O)C1 [alvocidib]
Summary of the method: as §1

Tubastatin A = compound: CN1CCc2c(c3ccccc3n2Cc2ccc(C(=O)NO)cc2)C1 [Tubastatin A]
Summary of the method: as §1

[1] = compound: CNC(=O)C1=CC=CC=C1NC2=NC(=NC=C2Cl)NC3=C(C=C(C=C3)N4CCOCC4)OC
Summary of the method: as §1

defactinib = compound: CNC(=O)c1ccc(Nc2ncc(C(F)(F)F)c(NCc3nccnc3N(C)S(C)(=O)=O)n2)cc1 [defactinib]
Summary of the method: as §1

rucaparib = compound: CNCc1ccc(-c2[nH]c3cc(F)cc4c3c2CCNC4=O)cc1 [rucaparib]
Summary of the method: as §1

[2] = compound: CNc1nc(-c2ccc3c(N)n[nH]c3c2)cc(N2C[C@@H](C(=O)NC3CCCCC3)CC[C@H]2C)n1
Summary of the method: as §1

encorafenib = compound: COC(=O)N[C@@H](C)CNc1nccc(-c2cn(C(C)C)nc2-c2cc(Cl)cc(NS(C)(=O)=O)c2F)n1 [encorafenib]
Summary of the method: as §1

[3] = compound: COC(=O)[C@H](CCSC)NC(=O)C1=C(C=C(C=C1)NC[C@H](CS)N)C2=CC=CC=C2
Summary of the method: as §1

[4] = compound: COC1=CC=C(C=C1)CN2C=CC3=C2C=C(C=C3)C(=O)NO
Summary of the method: as §1

filanesib = compound: CON(C)C(=O)N1N=C(c2cc(F)ccc2F)S[C@@]1(CCCN)c1ccccc1 [filanesib]
Summary of the method: as §1

zotarolimus = compound: CO[C@H]1C[C@@H]2CC[C@@H](C)[C@@](O)(O2)C(=O)C(=O)N2CCCC[C@H]2C(=O)O[C@H]([C@H](C)C[C@@H]2CC[C@H](n3cnnn3)[C@H](OC)C2)CC(=O)[C@H](C)/C=C(\C)[C@@H](O)[C@@H](OC)C(=O)[C@H](C)C[C@H](C)/C=C/C=C/C=C/1C [zotarolimus]
Summary of the method: as §1

idasanutlin = compound: COc1cc(C(=O)O)ccc1NC(=O)[C@@H]1N[C@@H](CC(C)(C)C)[C@](C#N)(c2ccc(Cl)cc2F)[C@H]1c1cccc(Cl)c1F [idasanutlin]
Summary of the method: as §1

alisertib = compound: COc1cc(Nc2ncc3c(n2)-c2ccc(Cl)cc2C(c2c(F)cccc2OC)=NC3)ccc1C(=O)O [alisertib]
Summary of the method: as §1

[5] = compound: COc1cc2nc(-c3cc(F)ccc3O)nc(N[C@@H]3CNC[C@H]3C(C)(C)O)c2cc1OC
Summary of the method: as §1

gefitinib = compound: COc1cc2ncnc(Nc3ccc(F)c(Cl)c3)c2cc1OCCCN1CCOCC1 [gefitinib]
Summary of the method: as §1

[6] = compound: COc1cccc2cc(-c3nc([C@H]4CC[C@H](C(=O)O)CC4)n4ncnc(N)c34)[nH]c12
Summary of the method: as §1

lapatinib = compound: CS(=O)(=O)CCNCc1ccc(-c2ccc3ncnc(Nc4ccc(OCc5cccc(F)c5)c(Cl)c4)c3c2)o1 [lapatinib]
Summary of the method: as §1

pictilisib = compound: CS(=O)(=O)N1CCN(Cc2cc3nc(-c4cccc5[nH]ncc45)nc(N4CCOCC4)c3s2)CC1 [pictilisib]
Summary of the method: as §1

Measured: log2 fold change

MARCKSL1 (UniProt P49006)
Sequence of UniProt P49006 (P49006 whole entry, looked up): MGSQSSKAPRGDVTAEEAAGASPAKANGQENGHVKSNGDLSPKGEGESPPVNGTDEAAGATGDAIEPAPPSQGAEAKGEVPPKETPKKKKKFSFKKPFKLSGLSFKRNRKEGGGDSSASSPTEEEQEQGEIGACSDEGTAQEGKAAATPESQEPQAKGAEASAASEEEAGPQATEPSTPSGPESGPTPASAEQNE
active: sotrastaurin 0.315
inactive: saracatinib 0.02 | alvocidib -0.005 | Tubastatin A -0.043 | [1] 0.013 | defactinib 0.007 | rucaparib -0.035 | [2] 0.063 | encorafenib -0.04 | [3] -0.008 | [4] -0.074 | filanesib 0.002 | zotarolimus -0.033 | idasanutlin -0.011 | alisertib -0.093 | [5] 0.073 | gefitinib -0.027 | [6] 0.028 | lapatinib -0.061 | pictilisib 0.026

JMJD6 isoform 3 (UniProt Q6NYC1)
inactive: saracatinib -0.01 | sotrastaurin -0.018 | alvocidib -0.076 | Tubastatin A -0.122 | [1] 0.081 | defactinib -0.188 | rucaparib 0.061 | [2] -0.016 | encorafenib 0.026 | [3] 0.035 | [4] -0.061 | filanesib -0.039 | zotarolimus 0.03 | idasanutlin 0.019 | alisertib 0.013 | [5] -0.088 | gefitinib 0.059 | [6] -0.021 | lapatinib -0.016 | pictilisib 0.039

LMNA (UniProt P02545)
Sequence of UniProt P02545 (P02545 whole entry, looked up): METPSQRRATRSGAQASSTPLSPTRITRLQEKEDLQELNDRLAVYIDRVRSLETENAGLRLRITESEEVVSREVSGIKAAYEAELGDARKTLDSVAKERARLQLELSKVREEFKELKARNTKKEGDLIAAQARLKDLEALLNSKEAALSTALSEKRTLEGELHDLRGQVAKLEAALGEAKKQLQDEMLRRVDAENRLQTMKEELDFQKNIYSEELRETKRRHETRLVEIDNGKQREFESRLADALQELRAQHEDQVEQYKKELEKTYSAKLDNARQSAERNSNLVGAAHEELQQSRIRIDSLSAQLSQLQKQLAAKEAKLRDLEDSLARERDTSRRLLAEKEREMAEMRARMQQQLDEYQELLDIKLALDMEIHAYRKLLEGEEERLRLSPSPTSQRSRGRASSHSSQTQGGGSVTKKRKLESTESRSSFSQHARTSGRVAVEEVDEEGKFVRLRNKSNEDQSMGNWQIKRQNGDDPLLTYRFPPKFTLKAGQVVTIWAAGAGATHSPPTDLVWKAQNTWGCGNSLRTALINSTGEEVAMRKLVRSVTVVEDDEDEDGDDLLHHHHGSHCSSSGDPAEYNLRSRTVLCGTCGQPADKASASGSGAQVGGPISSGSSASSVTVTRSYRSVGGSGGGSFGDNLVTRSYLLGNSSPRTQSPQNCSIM
active: alvocidib -0.214
inactive: saracatinib 0.041 | sotrastaurin -0.083 | Tubastatin A -0.033 | [1] 0.003 | defactinib -0.121 | rucaparib -0.08 | [2] -0.138 | encorafenib -0.019 | [3] 0.042 | [4] -0.093 | filanesib 0.088 | zotarolimus 0.018 | idasanutlin 0.093 | alisertib 0.096 | [5] -0.112 | gefitinib -0.014 | [6] 0 | lapatinib 0.028 | pictilisib 0.008

ILK (UniProt Q13418)
Sequence of UniProt Q13418 (Q13418 whole entry, looked up): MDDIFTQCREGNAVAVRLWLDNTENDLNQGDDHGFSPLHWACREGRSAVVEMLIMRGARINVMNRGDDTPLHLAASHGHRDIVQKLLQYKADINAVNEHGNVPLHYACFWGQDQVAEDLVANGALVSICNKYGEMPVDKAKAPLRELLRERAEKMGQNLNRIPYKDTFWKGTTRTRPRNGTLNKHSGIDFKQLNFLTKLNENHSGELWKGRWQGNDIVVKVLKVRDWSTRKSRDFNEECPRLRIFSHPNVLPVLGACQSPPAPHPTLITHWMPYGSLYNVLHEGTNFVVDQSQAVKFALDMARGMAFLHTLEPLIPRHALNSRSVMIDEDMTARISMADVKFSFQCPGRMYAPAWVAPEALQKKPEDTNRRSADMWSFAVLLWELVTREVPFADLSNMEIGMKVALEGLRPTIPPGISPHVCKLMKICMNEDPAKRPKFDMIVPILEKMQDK
inactive: saracatinib -0.119 | sotrastaurin 0.043 | alvocidib -0.107 | Tubastatin A 0.01 | [1] -0.034 | defactinib 0 | rucaparib 0.026 | [2] 0.031 | encorafenib 0.03 | [3] 0.06 | filanesib 0.023 | zotarolimus -0.052 | idasanutlin 0.021 | alisertib 0.038 | [5] 0.036 | gefitinib 0.007 | [6] 0 | lapatinib -0.05 | pictilisib 0.068
active: [4] -0.444

KCTD2 (UniProt Q14681)
Sequence of UniProt Q14681 (Q14681 whole entry, looked up): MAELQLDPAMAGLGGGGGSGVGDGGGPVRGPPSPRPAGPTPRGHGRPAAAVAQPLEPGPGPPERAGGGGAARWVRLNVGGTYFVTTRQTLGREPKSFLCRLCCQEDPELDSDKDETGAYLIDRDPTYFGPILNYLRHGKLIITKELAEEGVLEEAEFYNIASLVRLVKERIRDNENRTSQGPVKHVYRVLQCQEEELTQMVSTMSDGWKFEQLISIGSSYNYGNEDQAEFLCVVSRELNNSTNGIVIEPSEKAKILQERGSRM
inactive: saracatinib -0.276 | sotrastaurin 0.226 | alvocidib 0.188 | Tubastatin A 0.015 | [1] -0.076 | defactinib 0.038 | rucaparib 0.066 | [2] -0.243 | encorafenib -0.128 | [3] 0.082 | [4] 0.068 | filanesib 0.154 | zotarolimus -0.148 | idasanutlin 0.116 | alisertib -0.012 | [5] 0.402 | gefitinib 0.025 | [6] 0.154 | lapatinib -0.413 | pictilisib 0.426

KTN1 (UniProt Q86UP2)
Sequence of UniProt Q86UP2 (Q86UP2 whole entry, looked up): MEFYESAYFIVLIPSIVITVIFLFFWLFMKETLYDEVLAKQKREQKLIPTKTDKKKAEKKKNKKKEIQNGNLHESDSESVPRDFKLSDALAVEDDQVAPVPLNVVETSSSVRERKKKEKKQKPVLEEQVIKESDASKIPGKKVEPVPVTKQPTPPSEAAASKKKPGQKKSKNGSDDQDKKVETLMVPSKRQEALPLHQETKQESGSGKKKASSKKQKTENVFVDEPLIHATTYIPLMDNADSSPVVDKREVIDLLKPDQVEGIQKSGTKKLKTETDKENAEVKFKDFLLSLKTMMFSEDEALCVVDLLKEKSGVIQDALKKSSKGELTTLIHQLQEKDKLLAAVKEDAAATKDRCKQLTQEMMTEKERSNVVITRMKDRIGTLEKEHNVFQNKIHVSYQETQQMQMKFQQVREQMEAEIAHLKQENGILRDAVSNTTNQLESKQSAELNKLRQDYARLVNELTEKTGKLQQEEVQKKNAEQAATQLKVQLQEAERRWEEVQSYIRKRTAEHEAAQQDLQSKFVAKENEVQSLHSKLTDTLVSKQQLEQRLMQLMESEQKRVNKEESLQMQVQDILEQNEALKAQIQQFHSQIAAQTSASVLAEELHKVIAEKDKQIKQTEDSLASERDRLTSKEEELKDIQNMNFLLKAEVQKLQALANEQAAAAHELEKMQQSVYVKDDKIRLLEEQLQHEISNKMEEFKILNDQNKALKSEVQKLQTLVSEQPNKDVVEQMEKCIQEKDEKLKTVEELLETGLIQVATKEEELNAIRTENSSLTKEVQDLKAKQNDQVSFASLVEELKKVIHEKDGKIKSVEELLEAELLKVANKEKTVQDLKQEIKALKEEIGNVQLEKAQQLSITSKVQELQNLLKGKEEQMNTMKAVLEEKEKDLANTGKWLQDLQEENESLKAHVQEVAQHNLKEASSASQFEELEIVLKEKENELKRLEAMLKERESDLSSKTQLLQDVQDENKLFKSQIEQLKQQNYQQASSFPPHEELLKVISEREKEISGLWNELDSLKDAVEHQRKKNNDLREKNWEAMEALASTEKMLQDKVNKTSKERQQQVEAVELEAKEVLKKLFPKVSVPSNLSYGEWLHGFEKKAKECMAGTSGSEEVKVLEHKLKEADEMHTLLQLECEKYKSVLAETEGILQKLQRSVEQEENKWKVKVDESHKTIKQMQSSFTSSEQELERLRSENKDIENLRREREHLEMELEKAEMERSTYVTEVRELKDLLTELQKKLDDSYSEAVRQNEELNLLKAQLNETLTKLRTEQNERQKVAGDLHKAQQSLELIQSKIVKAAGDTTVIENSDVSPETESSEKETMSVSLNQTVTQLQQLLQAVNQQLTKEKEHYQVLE
inactive: saracatinib 0.001 | sotrastaurin -0.07 | alvocidib 0.109 | Tubastatin A 0.032 | [1] -0.12 | defactinib 0.109 | rucaparib 0.155 | [2] -0.079 | encorafenib 0.137 | [3] -0.053 | [4] 0.023 | filanesib 0.146 | zotarolimus 0.034 | idasanutlin 0.004 | alisertib 0.032 | [5] -0.001 | gefitinib -0.08 | [6] -0.116 | lapatinib -0.038 | pictilisib -0.086

LPCAT3 (UniProt Q6P1A2)
Sequence of UniProt Q6P1A2 (Q6P1A2 whole entry, looked up): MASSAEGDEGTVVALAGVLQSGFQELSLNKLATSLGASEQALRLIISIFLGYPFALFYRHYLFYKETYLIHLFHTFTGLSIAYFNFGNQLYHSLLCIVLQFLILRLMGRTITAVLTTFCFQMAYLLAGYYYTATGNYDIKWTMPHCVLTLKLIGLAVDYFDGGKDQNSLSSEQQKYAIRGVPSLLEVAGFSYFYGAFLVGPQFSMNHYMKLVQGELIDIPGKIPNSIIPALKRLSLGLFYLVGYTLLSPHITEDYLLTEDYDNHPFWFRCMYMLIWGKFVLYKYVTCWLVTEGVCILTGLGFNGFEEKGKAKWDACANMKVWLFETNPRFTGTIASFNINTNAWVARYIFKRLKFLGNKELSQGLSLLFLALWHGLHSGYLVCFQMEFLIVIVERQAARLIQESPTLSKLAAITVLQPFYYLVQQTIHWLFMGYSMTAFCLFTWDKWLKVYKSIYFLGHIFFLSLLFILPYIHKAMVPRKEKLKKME
active: filanesib -0.352
inactive: saracatinib -0.048 | sotrastaurin -0.14 | alvocidib -0.002 | Tubastatin A 0 | [1] 0.093 | defactinib 0 | rucaparib -0.074 | [2] 0.138 | encorafenib -0.026 | [3] -0.021 | [4] -0.067 | zotarolimus -0.065 | idasanutlin -0.086 | alisertib -0.055 | [5] -0.117 | gefitinib -0.024 | [6] -0.017 | lapatinib 0.172 | pictilisib -0.011

MIF (UniProt P14174)
Sequence of UniProt P14174 (P14174 whole entry, looked up): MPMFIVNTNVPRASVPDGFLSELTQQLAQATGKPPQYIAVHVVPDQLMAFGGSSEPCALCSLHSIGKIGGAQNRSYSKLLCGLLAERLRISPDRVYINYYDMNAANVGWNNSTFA
inactive: saracatinib -0.029 | sotrastaurin -0.005 | alvocidib -0.001 | Tubastatin A -0.065 | [1] 0.82 | defactinib -0.019 | rucaparib 0.026 | [2] -0.105 | encorafenib -0.058 | [3] 0.06 | [4] 0.027 | filanesib 0.024 | zotarolimus 0.029 | idasanutlin 0.043 | alisertib 0.043 | [5] -0.082 | gefitinib 0.082 | [6] -0.043 | lapatinib -0.034 | pictilisib -0.141

From the supplement of paper PMC10849652
